Read-out in test [1]: Intercellular Adhesion Molecule 1 (ICAM1), ICAM1 (gene 3383)
Nature of the test: BSK_3C_ICAM1: BioMAP Diversity Plus: 3C Assay for Intercellular Adhesion Molecule 1 (ICAM1) Biomarker Activity (AID 2283003; active = hit-call score of the fitted dose curve at least 0.9, where 1 is the maximum; inactive = score below 0.9). The note with it: primary human endothelial cells (HUVEC); actives raise or lower the signal. The essentials:
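HUVEC primary cells stimulated under 3C conditions; ICAM1 measured by ELISA 24 h after compound dosing. Curves fitted bidirectionally against the DMSO baseline. Overt cytotoxicity checked by SRB staining of parallel cultures.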

The target in test [2] is Peroxisome proliferator-activated receptor gamma (Homo sapiens) (UniProt P37231). Description: ATG_PPARg_TRANS: Attagene TRANS-FACTORIAL HepG2 Assay for human Peroxisome Proliferator-activated Receptor-gamma (PPARg) (AID 2283007). The essentials:
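Transient transfection of HepG2 with GAL4-UAS-driven reporter units; chemical dosing 24 h; total RNA → oligo(dT) RT → PCR with reporter primers → 6-FAM primer extension → HpaI digest 2 h 37 C → capillary electrophoresis. Positive direction vs DMSO.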

The target in test [3] is Nuclear receptor subfamily 1 group I member 2 (Homo sapiens) (UniProt O75469). Description: ATG_PXR_TRANS: Attagene TRANS-FACTORIAL HepG2 Assay for human Pregnane X Receptor (PXR) (AID 2283008). The essentials: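 Fluorescence intensity of FAM-labelled, HpaI-digested reporter amplicons, separated by capillary electrophoresis, quantifies induction. HepG2 cells with PXR-Gal4 trans-reporter system were exposed 24 h; DMSO defines baseline.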
Chain of Nuclear receptor subfamily 1 group I member 2 (Homo sapiens) (O75469 whole entry, looked up, the tested form may be a part): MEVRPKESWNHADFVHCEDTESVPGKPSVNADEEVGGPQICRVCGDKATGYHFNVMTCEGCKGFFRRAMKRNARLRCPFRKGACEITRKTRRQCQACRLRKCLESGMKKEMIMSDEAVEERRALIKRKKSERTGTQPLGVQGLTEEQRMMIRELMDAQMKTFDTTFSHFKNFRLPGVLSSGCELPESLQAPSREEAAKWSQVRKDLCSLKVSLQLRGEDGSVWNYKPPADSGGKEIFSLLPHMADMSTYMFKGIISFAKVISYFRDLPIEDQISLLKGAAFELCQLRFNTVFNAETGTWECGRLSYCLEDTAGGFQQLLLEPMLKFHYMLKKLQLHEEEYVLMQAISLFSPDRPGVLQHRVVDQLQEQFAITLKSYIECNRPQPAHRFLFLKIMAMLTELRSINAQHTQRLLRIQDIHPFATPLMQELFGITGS

Test [4] addresses human Peroxisome Proliferator-activated Receptor delta (PPARd), PPARD (gene 5467) (UniProt Q03181). Nature of the test: ATG_PPARd_TRANS: Attagene TRANS-FACTORIAL HepG2 Assay for human Peroxisome Proliferator-activated Receptor delta (PPARd) (AID 2283002). Put shortly: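 HepG2 cells transiently transfected with GAL4-UAS multiplexed reporter units driven by exogenous chimeric NR-GAL4 proteins; 24 h compound exposure. Reporter mRNA measured by RT-PCR, 6-FAM primer extension, HpaI digestion and capillary electrophoresis; gain of signal fitted relative to DMSO.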

The target of test [5] is human RAR-related Orphan Receptor beta (RORb), RORB (gene 6096) (UniProt Q92753). Nature of the test: ATG_RORb_TRANS: Attagene TRANS-FACTORIAL HepG2 Assay for human RAR-related Orphan Receptor beta (RORb) (AID 2283010). Put shortly:
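HepG2 cells transiently transfected with GAL4-UAS reporter units expressing chimeric NR-Gal4 protein; reporter mRNA measured 24 h after dosing by RT-PCR, 6-FAM labelling and capillary electrophoresis. Gain-of-signal fitted relative to DMSO baseline.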

As a reminder, the AC50 is the concentration at which the activity in the assay is half-maximal.

Records with an inconclusive call do not appear. Calls of active or inactive are those of the source. Rule for the calls, unless noted: active = hit-call score of the fitted dose curve at least 0.9, where 1 is the maximum; inconclusive = response in the unintended direction; inactive = score below 0.9.

Chain of Peroxisome proliferator-activated receptor gamma (Homo sapiens) (P37231 whole entry, looked up, the tested form may be a part): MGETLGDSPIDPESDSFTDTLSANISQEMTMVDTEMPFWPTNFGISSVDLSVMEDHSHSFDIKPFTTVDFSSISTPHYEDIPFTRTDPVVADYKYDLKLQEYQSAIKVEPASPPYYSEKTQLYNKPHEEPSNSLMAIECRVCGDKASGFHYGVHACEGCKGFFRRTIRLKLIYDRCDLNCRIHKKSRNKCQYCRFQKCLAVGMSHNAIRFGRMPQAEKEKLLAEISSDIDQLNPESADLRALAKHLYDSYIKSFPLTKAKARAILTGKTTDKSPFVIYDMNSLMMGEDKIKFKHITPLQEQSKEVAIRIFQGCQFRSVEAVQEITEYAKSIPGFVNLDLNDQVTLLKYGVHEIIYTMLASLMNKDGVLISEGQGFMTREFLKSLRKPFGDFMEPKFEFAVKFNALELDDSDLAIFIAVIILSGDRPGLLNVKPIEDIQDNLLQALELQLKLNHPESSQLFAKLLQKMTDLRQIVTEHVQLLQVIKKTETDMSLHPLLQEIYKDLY
Chain of human Peroxisome Proliferator-activated Receptor delta (PPARd), PPARD (gene 5467) (Q03181 whole entry, looked up, the tested form may be a part): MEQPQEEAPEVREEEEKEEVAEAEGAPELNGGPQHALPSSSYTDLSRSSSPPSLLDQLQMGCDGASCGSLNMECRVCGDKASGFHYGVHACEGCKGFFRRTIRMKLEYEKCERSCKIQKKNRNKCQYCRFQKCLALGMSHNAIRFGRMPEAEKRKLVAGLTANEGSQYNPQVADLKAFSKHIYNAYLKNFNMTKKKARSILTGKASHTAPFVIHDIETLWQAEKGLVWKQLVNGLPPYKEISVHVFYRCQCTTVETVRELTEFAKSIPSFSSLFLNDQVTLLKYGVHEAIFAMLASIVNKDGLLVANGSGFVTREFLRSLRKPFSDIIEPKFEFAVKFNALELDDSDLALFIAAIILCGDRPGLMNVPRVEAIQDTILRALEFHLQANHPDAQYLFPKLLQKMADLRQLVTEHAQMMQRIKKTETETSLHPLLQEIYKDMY
Chain of human RAR-related Orphan Receptor beta (RORb), RORB (gene 6096) (Q92753 whole entry, looked up, the tested form may be a part): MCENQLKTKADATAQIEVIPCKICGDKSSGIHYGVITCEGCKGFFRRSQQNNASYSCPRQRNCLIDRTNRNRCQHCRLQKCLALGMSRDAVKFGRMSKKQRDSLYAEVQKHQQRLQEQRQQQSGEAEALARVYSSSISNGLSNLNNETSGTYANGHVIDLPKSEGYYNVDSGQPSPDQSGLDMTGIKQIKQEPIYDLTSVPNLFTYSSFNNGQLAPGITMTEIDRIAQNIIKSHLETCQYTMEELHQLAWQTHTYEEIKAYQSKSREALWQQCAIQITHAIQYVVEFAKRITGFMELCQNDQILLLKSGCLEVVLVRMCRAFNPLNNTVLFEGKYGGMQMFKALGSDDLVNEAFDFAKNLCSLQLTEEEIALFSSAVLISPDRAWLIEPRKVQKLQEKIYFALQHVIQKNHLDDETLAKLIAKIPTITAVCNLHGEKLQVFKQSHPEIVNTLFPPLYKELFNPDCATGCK

For `O=[N+]([O-])c1cc(C(F)(F)F)ccc1Cl`, the outcome in test [1], in test [2] and in test [3] was inactive.

`FC1(F)C(F)(F)C(F)(F)C2(F)C(F)(C1(F)F)C(F)(F)C(F)(F)C1(F)C(F)(F)C(F)(F)C(F)(F)C(F)(F)C12F` (stereo not drawn): the result in test [4] and in test [3] was inactive.

In the case of `CC(=O)O[C@]1(C(C)=O)CC[C@H]2[C@@H]3C[C@H](C)C4=CC(=O)CC[C@]4(C)[C@H]3CC[C@@]21C`, the outcome in test [1] and in test [3] was inactive. Besides, the AC50 in test [2] is 21.9 µM (active).

Consider `CC1(C)[C@H](C(=O)OCc2cccc(Oc3ccccc3)c2)[C@@H]1C=C(Cl)Cl`, for which the compound was called inactive in test [4] and in test [3].

`CO[Si](C)(OC)c1ccccc1`: the outcome in test [4], in test [2] and in test [5] was inactive. For the same compound, the AC50 in test [3] was 2.73 µM (active).

With `CC(=O)/C=C/C1=C(C)CCCC1(C)C`, the outcome in test [1] was inactive. Further, the concentration at half-maximal activity (AC50) in test [2] is 21.1 µM (active); in test [3], 2.3 µM (active).

As for `Cc1cc(C2(c3cc(C)c(O)cc3C)OS(=O)(=O)c3ccccc32)c(C)cc1O`, the outcome in test [1] and in test [2] was inactive. Further, the concentration at half-maximal activity (AC50) in test [3] is 32.7 µM (active).

`CCCCC(CC)COCCC#N` (stereo not drawn): the result in test [1], in test [2] and in test [3] was inactive.

These data come from PubChem BioAssay (EPA / NIEHS).
